# Experimental data taken from PubChem BioAssay (NCATS).
# Values without a mark were called inactive. Results filed as inconclusive are left out. Where a call stands in place of a potency, no number is given. Active and inactive are the calls of the source. Unless noted, the call rests on the fitted dose curve; in most records, active means well fitted curve in the direction sought with a large enough effect; inconclusive means small, poorly fitted or top-dose-only effect, or another doubt; inactive means no such curve, though single readings can be large; an effect the other way counts as inactive or inconclusive.
# Experiments:
# [1] = biological target: Cytochrome P450 1A2 (Homo sapiens) (UniProt P05177); experiment: p450-cyp1a2 (AID 410; calls by dose curve; further: potency means the concentration at half of the fitted maximal effect)
# Procedure, shortened: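 Read-out is luminescence from luciferin produced by CYP1A2 demethylation of Luciferin-ME (100uM, at Km). Detection reagent stopped the 60 min NADPH-dependent reaction; signals were normalized to 57 uM furafylline.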
# [2] = biological target: Mitogen-activated protein kinase 10 (Mus musculus) (UniProt Q61831); experiment: JNK3 AlphaScreen Assay (AID 530; active means well fitted curve in either direction with a large enough effect, not every such curve was filed as active;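 further: kinase came from lysate of stimulated human HepG2 cells; signal reports phosphorylation of biotinylated GST-cJun 1-79 at Ser73 with 10 µM ATP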)
# Procedure, shortened: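 HepG2 lysate (IL-1b/TNFa pre-activated) + biotin-GST-cJun 1-79 + anti-pSer73 cJun; cpd titration, 15 min RT; ATP 10 uM start; Tris pH 7.6, MgCl2, DTT, vanadate; beads in EDTA buffer; AlphaScreen.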
# [3] = biological target: 3',5'-cyclic-AMP phosphodiesterase 4B (Homo sapiens) (UniProt Q07343); experiment: qHTS Assay for Inhibitors of PDE-IV (AID 607; active means well fitted activation curve with a large enough effect in the main read-out, with a control signal flat, not every such curve was filed as active)
# Procedure, shortened: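 Live HEK293 cells with a modified cyclic nucleotide-gated (CNG) channel report intracellular cAMP via membrane-potential dye fluorescence (ex 535/em 590 nm). Endogenous PDE-IV was targeted. Compounds were tested at up to 22.9 uM final; RO 20-1724 100 uM served as control.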
# [4] = biological target: Cytochrome P450 3A4 (Homo sapiens) (UniProt P08684); experiment: qHTS Assay for Activators of Cytochrome P450 3A4 (AID 885); further: nearly all actives have a fitted effect of over 65% in size
# Procedure, shortened: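 Using 20nM recombinant human CYP3A4 in potassium phosphate (200mM), substrate Luciferin-PPXE at 25uM, luminescent luciferin detection followed a 60-min RT NADPH reaction; data scaled to 57 uM ketoconazole.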
# [5] = Cell Viability - BJ (AID 421; calls by dose curve;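 further: potency means the concentration at half of the fitted maximal effect; cells exposed to compound for 40 hours at 37 °C before readout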); settings: BJ fibroblast viability, qHTS
# Procedure, shortened: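 Quantitative HTS: ATP depletion in BJ cells after 40 hr compound exposure in complete culture medium, detected with CellTiter-Glo; AC50 from standard Hill fits.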
# [6] = Cell Viability - MRC5 (AID 434; calls by dose curve;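 further: potency means the concentration at half of the fitted maximal effect; potency reflects cytotoxicity seen as loss of intracellular ATP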); settings: MRC5 lung fibroblast viability, qHTS
# Procedure, shortened: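 ATP luminescence read-out (CellTiter-Glo, 20 min RT) after 40 hr, 37 °C compound exposure of 1500 MRC5 cells/well. Data normalized to DMSO (basal) and 100 uM tamoxifen (100% inhibition); AC50 from standard Hill equation.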
# [7] = Cell Viability - SK-N-SH (AID 435; calls by dose curve;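 further: potency means the concentration at half of the fitted maximal effect; compound exposure lasted 40 h at 37 °C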); settings: SK-N-SH neuroblastoma cell viability qHTS
# Procedure, shortened: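 SK-N-SH human neuroblastoma cells (1500/well) were exposed to compounds in complete medium for 40 h at 37 °C, and intracellular ATP was then measured by CellTiter-Glo luminescence. AC50 was taken from Hill fits, normalized to DMSO and 100 uM tamoxifen.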
# [8] = Cell Viability - SH-SY5Y (AID 544); settings: SH-SY5Y neuroblastoma cell viability; viability change, negative = cytotoxic: at 92.2 µM (top of the series); further: nearly all actives have a fitted effect of over 55% in size
# Procedure, shortened: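 Quantitative HTS in SH-SY5Y neuroblastoma cells, 40 hr treatment at 37 °C, ATP content by luciferase luminescence; AC50 from Hill fits.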
# [9] = Cell Viability - Renal Proximal Tubule (AID 545); settings: renal proximal tubule cells viability, primary cells of rat origin; activity change, negative = cytotoxicity: at 91.7 µM (top of the series); further: nearly all actives have a fitted effect of over 40% in size
# Procedure, shortened: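 Primary rat renal proximal tubule cells (1000/well) were treated with compounds for 40 hr at 37 °C in complete medium. Intracellular ATP was measured by CellTiter-Glo luminescence, and AC50 values came from Hill-equation fits of concentration-response data.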
# [10] = Cellular Toxicity (caspase-3) HepG2 (AID 654);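 further: cells exposed to compound for 16 hours before reading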
# Procedure, shortened: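 Concentration-response AC50 values reflect caspase-3/7 induction in HepG2 cells after 16 hours of compound exposure, quantified by luminescence from liberated aminoluciferin and referenced to 100 uM tamoxifen as full stimulation.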
# [11] = Cellular Toxicity (caspase-3) HUV-EC-C (AID 656)
# Procedure, shortened: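 HUV-EC-C endothelial cells, 1000/well, were pre-incubated 5 hr at 37°C, then exposed to compounds for 16 hr at 37°C. Caspase-Glo 3/7 luminescence was read after 20 min at room temperature. AC50 came from Hill fits, normalized to DMSO and 100 uM tamoxifen.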
# [12] = Cellular Toxicity (caspase-3) Mesangial (AID 660); settings: mesangial cells, normalized: DMSO 0%, 100 µM tamoxifen 100%; at 91.7 µM (top of the series);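 further: combined caspase 3 and 7 activity read by Caspase-Glo luminescence; cells exposed to compound for 16 h before the caspase read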
# Procedure, shortened: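 AC50 values come from Hill-equation fits of caspase 3/7 activation, measured as Caspase-Glo luminescence in human glomerular mesangial cells exposed to compound for 16 h at 37 °C; 100% set by 100 uM tamoxifen.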
# [13] = Cellular Toxicity (caspase-3) N2a (AID 665); settings: Potency: caspase-3 activation;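 further: compound exposure lasted 16 h at 37 °C before readout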
# Procedure, shortened: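 Concentration-response qHTS: compound-induced caspase-3/7 luminescence in N2a cells (16 h, 37 °C), relative to DMSO and 10 uM staurosporine controls; AC50 obtained using the standard Hill equation.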
# [14] = Cellular Toxicity (caspase-3) Renal Proximal Tubule (AID 667);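 further: cells exposed to compound for 16 hours at 37 °C before detection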
# Procedure, shortened: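 Primary rat proximal tubule cells, 1000/well, 5 h plating at 37 °C, then compound 16 h at 37 °C. Caspase-Glo 3/7 reagent, 1 h RT, luminescence. Normalized to DMSO (basal) and 10 uM staurosporine (100%); Hill-fit AC50.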
# [15] = biological target: Cytochrome P450 3A4 (Homo sapiens) (UniProt P08684); experiment: qHTS Assay for Inhibitors and Substrates of Cytochrome P450 3A4 (AID 884); further: nearly all actives have a fitted effect of over 50% in size
# Procedure, shortened: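 Luminescent readout of luciferin produced by CYP3A4 (20 nM) dealkylation of Luciferin-PPXE, 25 uM (its KM). NADPH-driven reaction ran 60 min at RT after 10 min compound preincubation; data scaled to 57 uM ketoconazole as 100% inhibition.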
# [16] = biological target: Peroxisome proliferator-activated receptor alpha (Homo sapiens) (UniProt Q07869); experiment: qHTS assay for small molecule agonists of the peroxisome proliferator-activated receptor alpha (PPARalpha) signaling pathway (AID 651778); settings: PathHunter PPARalpha complementation, chemiluminescence, 6 h; max response: stronger effect = higher value
# Procedure, shortened: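 Enzyme-fragment complementation assay in which ligand-bound PPARalpha translocates and forms an active enzyme that generates chemiluminescence. Cells were plated overnight, exposed to compound for 6 hr at 37 C, and then given detection reagent for 60 min at room temperature.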
# [17] = qHTS assay for cell viability of HEK293 cells (AID 743288); settings: ATP luminescence (CellTiter-Glo), 18 h; max response: stronger effect = lower value; further: nearly all actives have a fitted effect of over 50% in size
# Procedure, shortened: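 After 18 h compound exposure at 37 C, parental HEK293 cells (2,000/well) are lysed with CellTiter-Glo and luminescence is read following 30 min at room temperature.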
# Chain of Cytochrome P450 1A2 (Homo sapiens) (P05177 whole entry, looked up): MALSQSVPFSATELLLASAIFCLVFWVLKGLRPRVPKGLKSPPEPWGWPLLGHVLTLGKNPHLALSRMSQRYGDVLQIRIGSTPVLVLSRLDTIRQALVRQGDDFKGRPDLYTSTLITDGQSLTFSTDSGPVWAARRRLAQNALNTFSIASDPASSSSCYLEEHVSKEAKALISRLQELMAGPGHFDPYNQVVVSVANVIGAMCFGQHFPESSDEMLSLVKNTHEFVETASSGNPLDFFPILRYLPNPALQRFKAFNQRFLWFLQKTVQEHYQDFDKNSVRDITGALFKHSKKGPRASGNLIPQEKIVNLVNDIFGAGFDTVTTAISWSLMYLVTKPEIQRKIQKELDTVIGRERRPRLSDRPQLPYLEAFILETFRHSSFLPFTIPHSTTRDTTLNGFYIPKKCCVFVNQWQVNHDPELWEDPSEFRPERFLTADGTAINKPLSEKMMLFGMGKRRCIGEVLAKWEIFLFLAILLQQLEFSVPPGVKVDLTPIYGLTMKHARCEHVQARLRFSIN
# Chain of 3',5'-cyclic-AMP phosphodiesterase 4B (Homo sapiens) (Q07343 whole entry, looked up): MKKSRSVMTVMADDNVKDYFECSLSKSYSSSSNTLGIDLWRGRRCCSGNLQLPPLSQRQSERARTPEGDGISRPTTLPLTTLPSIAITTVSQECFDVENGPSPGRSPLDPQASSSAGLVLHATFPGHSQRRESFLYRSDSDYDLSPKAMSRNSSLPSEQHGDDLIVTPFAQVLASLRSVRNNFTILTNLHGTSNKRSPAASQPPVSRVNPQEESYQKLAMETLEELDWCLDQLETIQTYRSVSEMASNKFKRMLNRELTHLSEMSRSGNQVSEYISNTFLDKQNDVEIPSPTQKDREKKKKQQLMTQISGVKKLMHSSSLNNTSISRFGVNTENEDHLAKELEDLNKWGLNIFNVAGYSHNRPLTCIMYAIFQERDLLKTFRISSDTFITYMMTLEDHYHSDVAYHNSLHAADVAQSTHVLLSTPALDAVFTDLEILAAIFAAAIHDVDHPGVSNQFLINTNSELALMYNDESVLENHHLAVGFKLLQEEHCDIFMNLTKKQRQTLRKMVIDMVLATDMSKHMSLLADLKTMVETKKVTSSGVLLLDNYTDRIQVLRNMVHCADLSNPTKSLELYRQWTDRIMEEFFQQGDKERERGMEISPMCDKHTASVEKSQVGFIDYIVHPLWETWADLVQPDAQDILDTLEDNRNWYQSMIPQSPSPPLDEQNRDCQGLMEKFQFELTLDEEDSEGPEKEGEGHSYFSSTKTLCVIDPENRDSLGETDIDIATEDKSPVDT
# Chain of Cytochrome P450 3A4 (Homo sapiens) (P08684 whole entry, looked up): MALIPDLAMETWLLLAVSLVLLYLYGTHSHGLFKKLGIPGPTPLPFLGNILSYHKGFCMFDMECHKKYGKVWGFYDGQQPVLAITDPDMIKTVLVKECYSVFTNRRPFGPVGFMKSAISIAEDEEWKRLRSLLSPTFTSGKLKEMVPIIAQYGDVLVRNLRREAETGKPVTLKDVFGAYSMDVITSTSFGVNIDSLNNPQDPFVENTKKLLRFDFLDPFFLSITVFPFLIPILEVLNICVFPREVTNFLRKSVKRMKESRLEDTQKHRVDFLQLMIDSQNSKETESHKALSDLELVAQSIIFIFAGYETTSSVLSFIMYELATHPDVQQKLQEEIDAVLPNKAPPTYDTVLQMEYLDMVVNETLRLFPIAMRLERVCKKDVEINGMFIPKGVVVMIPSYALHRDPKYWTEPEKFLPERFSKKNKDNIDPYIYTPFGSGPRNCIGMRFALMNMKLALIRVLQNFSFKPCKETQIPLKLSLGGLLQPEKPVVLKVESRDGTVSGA
# Chain of Peroxisome proliferator-activated receptor alpha (Homo sapiens) (Q07869 whole entry, looked up, the tested form may be a part): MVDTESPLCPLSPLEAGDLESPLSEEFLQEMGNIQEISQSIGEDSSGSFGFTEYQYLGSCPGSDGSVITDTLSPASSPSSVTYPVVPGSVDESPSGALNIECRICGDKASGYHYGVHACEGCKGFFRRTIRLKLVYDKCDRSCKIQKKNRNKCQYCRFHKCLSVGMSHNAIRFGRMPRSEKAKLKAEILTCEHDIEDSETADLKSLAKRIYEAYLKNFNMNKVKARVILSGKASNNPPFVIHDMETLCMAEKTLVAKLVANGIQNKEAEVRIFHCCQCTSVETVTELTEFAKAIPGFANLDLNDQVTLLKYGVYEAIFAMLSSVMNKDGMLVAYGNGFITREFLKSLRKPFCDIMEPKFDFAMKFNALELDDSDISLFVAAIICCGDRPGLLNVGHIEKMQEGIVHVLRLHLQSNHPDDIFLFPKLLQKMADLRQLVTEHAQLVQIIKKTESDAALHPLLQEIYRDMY
smiles,measurement,setting,value
CCC[C@@H]1C[C@@]1(CCC)C(NC(=O)c1ccco1)c1ccc(Cl)cc1 (stereo partly specified),Potency,[1],25.1 µM (active)
same,Potency,[2],inactive
same,Potency,[3],inactive
same,Potency,[4],inactive
CCCC/C=C/C(NC(=O)c1ccco1)c1ccccc1 (stereo unspecified),Potency,[1],5.01 µM (active)
same,Potency,[2],inactive
same,Potency,[3],inactive
same,Potency,[4],inactive
CCCC/C=C/C(NC(=O)C(C)(C)C)c1ccccc1 (stereo unspecified),Potency,[1],20 µM (active)
same,Potency,[2],inactive
same,Potency,[3],inactive
same,Potency,[4],inactive
Cc1c2c(nc3ccccc13)-c1cccc(=O)n1C2,Potency,[1],0.1 µM (active)
same,Potency,[2],inactive
same,Potency,[3],inactive
same,Potency,[4],inactive
CCC/C=C(\CCC)C(NS(=O)(=O)c1ccc(C(F)(F)F)cc1)c1ccc(-c2ccccc2)cc1 (stereo unspecified),Potency,[1],inactive
same,Potency,[2],inactive
same,Potency,[3],inactive
same,Potency,[4],inactive
CC1=C(C(=O)OCc2ccccc2)C(c2ccc([N+](=O)[O-])cc2)NC(=O)N1CCCCCC(=O)O (stereo unspecified),Potency,[1],15.8 µM (active)
same,Potency,[2],inactive
same,Potency,[3],inactive
same,Potency,[4],inactive
COC(=O)C1CC1C(NC(=O)[C@@H]1CCCN1)c1ccccc1 (stereo partly specified),Potency,[1],15.8 µM (active)
same,Potency,[2],inactive
same,Potency,[3],inactive
same,Potency,[4],inactive
C[C@@]1(C(NC(=O)Cc2ccccc2)c2ccc(-c3ccccc3)cc2)C[C@H]1C1CCCCC1 (stereo partly specified),Potency,[1],inactive
same,Potency,[2],inactive
same,Potency,[3],inactive
same,Potency,[4],inactive
C[C@@]1(C(NC(=O)c2cccs2)c2ccc(-c3ccccc3)cc2)C[C@H]1C1CCCCC1 (stereo partly specified),Potency,[1],inactive
same,Potency,[2],inactive
same,Potency,[3],inactive
same,Potency,[4],inactive
C[C@@H](C(=O)NCc1ccc(S(C)(=O)=O)cc1)[C@@H]1C[C@@]1(C)[C@@H](NC(=O)OCc1ccccc1)c1ccccc1,Potency,[1],15.8 µM (active)
same,Potency,[2],inactive
same,Potency,[3],inactive
same,Potency,[4],inactive
OC1c2ccccc2-c2nc3ccccc3cc21 (stereo unspecified),Potency,[1],0.126 µM (active)
same,Potency,[2],inactive
same,Potency,[3],inactive
same,Potency,[4],inactive
CC[C@H]1C2=C3C(CC[C@H]4C(OCc5ccc(F)cc5C(F)(F)F)OC[C@](C)([C@@H]34)N(C(=O)OC(C)(C)C)C2)C2COC(=O)OCC21 (stereo partly specified),Potency,[1],inactive
same,Potency,[2],inactive
same,Potency,[3],inactive
same,Potency,[4],inactive
CC[C@@H]1OC(=O)[C@@H](C)[C@H](O[C@@H]2C[C@@](C)(OC)[C@@H](O)[C@H](C)O2)[C@H](C)[C@H](O[C@@H]2O[C@@H](C)C[C@@H](N(C)C)[C@H]2O)[C@@](C)(O)C[C@H](C)C(=O)[C@@H](C)[C@H](O)[C@@]1(C)O,Potency,[1],inactive
same,Potency,[2],inactive
same,Potency,[3],inactive
C[C@H](CO)NC(=O)[C@H]1C[C@@H]1[C@H](NP(=O)(c1ccccc1)c1ccccc1)c1ccccc1,Potency,[1],inactive
same,Potency,[2],inactive
same,Potency,[3],inactive
same,Potency,[4],inactive
COC(=O)[C@@]1(Cc2ccc(OC)cc2)[C@H]2c3cc(C(=O)N4CCCC4)n(Cc4ccc(Cl)c(C(F)(F)F)c4)c3C[C@H]2CN1C(=O)c1ccccc1,Potency,[1],12.6 µM (active)
same,Potency,[2],inactive
same,Potency,[3],inactive
same,Potency,[4],inactive
COC(=O)[C@H]1C[C@@H]1[C@H](NC(=O)Oc1ccc(F)cc1)c1ccccc1,Potency,[1],1 µM (active)
same,Potency,[2],inactive
same,Potency,[3],inactive
same,Potency,[4],inactive
CC(C)c1cccc2nc3c(c([Si](C)(C)C)c12)Cn1c-3cccc1=O,Potency,[1],15.8 µM (active)
same,Potency,[2],inactive
same,Potency,[3],inactive
same,Potency,[4],inactive
COC(=O)[C@@H]1C[C@H]1[C@@H](NC(=O)c1cc(C)nn1C)c1ccccc1,Potency,[1],15.8 µM (active)
same,Potency,[2],inactive
same,Potency,[3],inactive
same,Potency,[4],inactive
CC[C@H]1C2=C3C(CC[C@H]4C(OC)OC[C@](C)([C@@H]34)N(C(=O)OC(C)(C)C)C2)C(CO)C1CO (stereo partly specified),Potency,[1],12.6 µM (active)
same,Potency,[2],inactive
same,Potency,[3],inactive
same,Potency,[4],inactive
CCc1c2c(nc3cccc(C(C)C)c13)-c1cccc(=O)n1C2,Potency,[1],0.501 µM (active)
same,Potency,[2],inactive
same,Potency,[3],inactive
same,Potency,[4],inactive
COC(=O)[C@@]1(Cc2ccc(F)cc2)[C@@H]2C(=CC(=O)[C@H]2CC(=O)C(=O)N2CCCC2)CN1C(=O)c1ccccc1,Potency,[1],inactive
same,Potency,[2],inactive
same,Potency,[3],inactive
same,Potency,[4],inactive
CCCCCC1=C2CNC(CCC)(C(=O)OC)C=C2C(C)C1=O (stereo unspecified),Potency,[1],31.6 µM (active)
same,Potency,[2],inactive
same,Potency,[3],inactive
same,Potency,[4],inactive
C[C@@H](C(=O)O)[C@H]1C[C@]1(C)[C@H](NC(=O)OCc1ccccc1)c1ccccc1,Potency,[1],inactive
same,Potency,[2],inactive
same,Potency,[3],inactive
same,Potency,[4],inactive
CCC/C=C(\CCC)C(NC(=O)c1ccc(C(F)(F)F)cc1)c1ccc(C(F)(F)F)cc1 (stereo unspecified),Potency,[1],inactive
same,Potency,[2],inactive
same,Potency,[3],inactive
same,Potency,[4],inactive
COC(=O)[C@@H]1C[C@H]1[C@@H](NC(=O)c1ccccc1)c1ccccc1,Potency,[3],inactive
O=C(Cc1ccccc1I)Nc1ccccc1,Potency,[3],inactive
Cc1cccc(O)c1C,Potency,[5],> 92 µM
same,Potency,[6],> 92 µM
same,Potency,[7],> 92 µM
same,Potency,[2],inactive
same,Potency,[8],inactive
same,Potency,[9],inactive
same,Potency,[10],inactive
same,Potency,[11],inactive
same,caspase-3 activation,[12],-0.758%
same,Potency,[13],inactive
same,outcome,[14],inactive
same,Potency,[15],inactive
same,max response,[16],-2.92%
same,max response,[17],-3.02%
